DRD3 antagonist: antagonists of human D3 dopamine receptor. D3R cells, DiscoveRx beta-arrestin luminescence, antagonist mode; hits give low values. max response, negative = inhibition, %. 360,000 compounds, 2.5% hits. AID 652054; in the data active means max response below about -50%; inconclusive means no clear call, values can overlap the other calls
Target sequence (P35462 whole entry, looked up): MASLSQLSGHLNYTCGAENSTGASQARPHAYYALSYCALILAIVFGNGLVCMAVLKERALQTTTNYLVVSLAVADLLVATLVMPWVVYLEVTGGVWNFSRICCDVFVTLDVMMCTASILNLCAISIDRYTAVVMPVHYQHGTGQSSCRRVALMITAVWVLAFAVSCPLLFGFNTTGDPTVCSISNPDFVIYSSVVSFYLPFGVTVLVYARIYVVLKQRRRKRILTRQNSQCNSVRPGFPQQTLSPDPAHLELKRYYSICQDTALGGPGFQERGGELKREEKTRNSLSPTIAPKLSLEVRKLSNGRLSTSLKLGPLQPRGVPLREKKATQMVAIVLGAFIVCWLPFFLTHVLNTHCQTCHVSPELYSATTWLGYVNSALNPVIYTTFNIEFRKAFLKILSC
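Cells plated overnight at 1500 cells/well, then exposed to library compounds with dopamine controls for 90 minutes at 37 degrees C. DiscoveRx reagent added for 30–60 minutes at room temperature; luminescence read, quantitative HTS format.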
S2 tox: viability counter-screen for ATXN expression inhibitors. 400,000 compounds, 0.49% hits. AID 651635. Potency, µM (series often up to 56.7 µM), actives largely listed as cytotoxic. S2 cells (HEK-293 line with an ATXN2-luciferase reporter) viability, CellTiter-Fluor protease fluorescence, 24 h; further: nearly all actives have a fitted effect of over 40% in size
ATXN2 expr inh: reduces ATXN2 reporter expression in HEK-293 cells. HEK-293 ATXN2-luciferase reporter, luminescence, 24 h. Potency, µM (titrated, usually from 57 µM), most hits filed as inhibitors. 360,000 compounds, 0.72% hits; further: nearly all actives have a fitted effect of over 55% in size
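qHTS (up to 57 uM final) was run with 24 h compound exposure of reporter cells at 37 °C. Each well was multiplexed: SteadyGlo luminescence measured ATXN2-luciferase expression after a fluorogenic Gly-Phe-AFC viability readout (25 uM final).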
DRD3 agonist: D3 dopamine receptor (human) agonism. max activation, %. D3R DiscoveRx beta-arrestin cells, luminescence, 90 min. 410,000 compounds, 0.58% hits. P35462; in the data active means max activation above about 30%
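Agonist mode: compounds and dopamine controls were applied to plated cells for 90 min at 37 degrees C after an overnight attachment at 1500 cells/well. Luminescent read-out followed 30 - 60 minutes at room temperature with DiscoveRx detection reagent.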
HepG2 tox: kills HepG2 cells in TGF-b inhibitor counter-screen | HepG2 CAGA-GFP viability, ATP luminescence, 18 h | Potency, µM (series often up to 46.1 µM), most hits filed as cytotoxic | 410,000 compounds, 0.76% hits
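CellTiter-Glo luminescence gave cytotoxicity after 18 hours at 37 degrees C. The cells were HepG2 CAGA-GFP in 1% FBS DMEM, stimulated with 500 pg/mL TGF-beta after compound addition. %Activity was normalised to no-cell wells (complete cell-killing) and DMSO (no toxicity), and curves were fitted and classified.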
TGFb inhibitor: blocks TGF-b signaling; HepG2 CAGA-GFP TGF-b/SMAD3 reporter, GFP fluorescence, 18 h; TGF-beta stimulated, 500 pg/mL final; Potency, µM (top dose mostly 46.1 µM), usual class: inhibitors; 410,000 compounds, 1.2% hits; further: nearly all actives have a fitted effect of over 65% in size
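Inhibition of TGF-beta-driven CAGA-GFP reporter expression in HEPG2 cells is measured by cellular GFP fluorescence after 18 h stimulation with 500 pg/mL recombinant TGF-beta in 1% FBS medium at 37 degrees C.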
Numbers stand for hits; n = inactive; u = inconclusive; x = no result given; ! = not active in a repeat; [ ] = another dose, or the depositor's remark. Hits are enriched below; roughly 4.7% of the tested compounds scored in any of these assays. Unless noted, the call rests on the fitted dose curve; in most records, active means well fitted curve in the direction sought with a large enough effect; inconclusive means small, poorly fitted or top-dose-only effect, or another doubt; inactive means no such curve, though single readings can be large; an effect the other way counts as inactive or inconclusive.

SMILES	DRD3 antagonist	S2 tox	ATXN2 expr inh	DRD3 agonist	HepG2 tox	TGFb inhibitor
Cc1cc(C)c2c(c1)-c1c(ssc1=S)C(C)(C)N2C(=O)CSc1nncn1C	n	u	u	n	n	6.3µM
CCOc1ccccc1NC(=O)CCCc1nc2ccccc2c(=O)[nH]1	n	n	20µM	n	n	n
Cc1ccc2nc(N(CCCN(C)C)C(=O)c3ccc(Br)s3)sc2c1	-53	22µM!	u	n	13µM!	u
COc1ccc(CNC(=O)CCc2c(C)c3cc4c(C)coc4c(C)c3oc2=O)cc1OC	x	x	x	n	n	n
CCN(CC)S(=O)(=O)c1cc([N+](=O)[O-])ccc1NNC(=O)Nc1ccc(Cl)c(Cl)c1	-84	x	u	n	n	7.1µM
CN(C)C(=O)CNC(=O)Cc1ccccc1	x	n	n	n	x	x
CC(=O)Nc1ccc(NC(=O)c2c(C)nn(-c3ccccc3)c2-n2cccc2)cc1	x	n	n	n	n	n
COc1ccc(-c2cn3c(n2)sc2cc(C(=O)Nc4ccc(F)cc4Cl)ccc23)cc1	x	x	x	n	n	n
CCOC(=O)C1=C(CN(C)Cc2ccccc2)NC(=O)NC1c1ccc(OC(C)C)cc1 (stereo unspecified)	x	u	u	n	n	u
Cc1ccc2oc(-c3ccc(NC(=O)c4oc5ccc(Cl)cc5c4C)cc3)nc2c1	x	n	n	n	n	n
CCOC(=O)c1ccc(NC(=O)C(CC)Sc2nnc3c4ccccc4n(C)c3n2)cc1 (stereo unspecified)	x	x	x	n	n	n
COc1ccc2c(c1)c(CC(=O)Nc1cccc(S(N)(=O)=O)c1)c(C)n2C(=O)c1ccc(Cl)cc1	n	u	u	n	n	16µM
COc1cc([C@@H]2c3cc4c(cc3C(O[C@@H]3O[C@@H]5COC(c6cccs6)O[C@H]5[C@H](O)[C@H]3O)C3COC(=O)[C@@H]32)OCO4)cc(OC)c1O (stereo partly specified)	x	x	x	n	x	x
COC(=O)[C@H]1[C@H]2C[C@H]3c4[nH]c5ccccc5c4CCN3C[C@H]2CC[C@@H]1O	-132	n	n	n	n	n
CC(NNC(=S)N1CCN(c2ccccn2)CC1)c1nccc2ccccc12 (stereo unspecified)	u	11µM	u	n	n	u
C=C[C@@H]1c2c(F)cccc2N(S(=O)(=O)c2ccc(C)cc2)[C@H](c2ccc(C(=O)OC)cc2)C1(C#N)C#N	n	n	n	n	n	u
CCOc1ccccc1CNC(=O)c1ccc(NC(=O)N2CC(C)Sc3ccccc32)cc1 (stereo unspecified)	x	n	n	n	n	n
O=C1/C(=C/c2cccnc2)CCC/C1=C\c1cccnc1	u	11.2µM	17.8µM	n	n	3.98µM
COc1ccccc1C(CNC(=O)C(C)(C)Oc1ccc(Cl)cc1)N1CCCC1 (stereo unspecified)	n	n	n	n	n	u
CCc1nc2ccc(C(=O)NCc3ccccc3OC)cn2c1N(C=O)CCC(C)C	n	n	n	n	n	n
COc1cccc(C(=O)NNC(=O)CCN2CCN(c3ccccc3)CC2)c1	u	n	n	n	n	n
O=[N+]([O-])c1ccccc1C=NNC(=S)NN=Cc1ccccc1[N+](=O)[O-]	-58.2	n	n	n	n	n
COc1ccc(-c2noc(-c3cccnc3N3CCN(c4ccc(OC)cc4)CC3)n2)cc1	x	n	n	n	n	u
O=C(Oc1coc(CSc2ncccn2)cc1=O)c1cccc([N+](=O)[O-])c1	n	n	n	n	n	n
CCN(CC)CCNC(=O)c1ccc(CSc2nc3ccncc3n2Cc2cccc(F)c2)cc1	x	n	n	n	n	n
SMILES	DRD3 antagonist	S2 tox	ATXN2 expr inh	DRD3 agonist	HepG2 tox	TGFb inhibitor
COc1ccc(/C=C/C(=O)NCC2Cc3cccc(-c4nc(C)cnc4C)c3O2)cc1OC (stereo unspecified)	x	n	x	x	x	x
CCCOc1ccc(C(=O)Nc2ccc3oc(-c4ccc(N(C)C)cc4)nc3c2)cc1	x	n	n	n	n	n
CSc1ccc(-c2nc3cnccn3c2Nc2ccc3c(c2)OCO3)cc1	n	n	n	n	n	5µM
Clc1cccc(OCCCCN2CCCCC2)c1	u	n	x	n	n	n
COc1cc(-c2cc(C(=O)Nc3ccccc3N3CCOCC3)c3ccccc3n2)cc(OC)c1OC	n	n	n	n	n	n
COC(=O)[C@@H]1CCCN1C(=O)c1cc(NC(=O)C2CCC2)c2c(c1)nc(-c1ccncc1)n2C	x	n	x	x	x	x
CS(=O)(=O)Nc1cccc(C(=O)OCCCOc2ccc(F)cc2)c1	n	n	n	74	n	n
CCc1nc2ccc(C(=O)N(C)CCN(C)C)cn2c1N(C)Cc1cc2ccccc2s1	-69	n	n	n	n	n
CC(=O)C1(O)Cc2c(O)c3c(c(O)c2C(OC2CC(N)C(O)C(C)O2)C1)C(=O)c1c(O)cccc1C3=O (stereo unspecified)	x	x	x	x	n	1.6µM
CC1CCCCN1CCNC(=O)c1ccc2c(=O)n(Cc3ccc(Cl)cc3)c(=S)[nH]c2c1 (stereo unspecified)	n	n	u	n	12.6µM	u
NNC(=O)CN1C(c2ccc(Cl)cc2)=Nc2ccc(Br)cc2C1c1ccccc1 (stereo unspecified)	-59	n	n	n	n	n
O=C(CCCc1ccccc1)c1ccc2c(c1)OCCO2	n	n	10µM	n	n	n
Cc1cc(F)ccc1-c1cc(C(=O)NC2CCCCC2)[nH]n1	-83.3	n	n	n	n	n
CN(C)c1ccc(Sc2ccc3nc(N)nc(N)c3c2)cc1	n	u	x	n	0.316µM	u
CCN(Cc1ccccc1)S(=O)(=O)c1ccc(C(=O)Nc2nnc(-c3ccccc3OC)o2)cc1	-86	n	u	n	n	n
O=C(NCc1ccc(Cl)cc1)c1cc(S(=O)(=O)N2CCCCC2)c[nH]1	-54	u	u	n	n	u
Cc1c(C(=O)NCCc2cccnc2)cnn1-c1nccc(-c2ccccc2F)n1	x	n	x	x	x	x
O=C(/C=C/c1ccccc1)N1CCN(Cc2cc(=O)n3nc(-c4ccccc4Cl)sc3n2)CC1	x	n	n	n	n	u
COC(=O)c1[nH]c2cccc(OC)c2c1NC(=O)CN1CCN(c2cccc(OC)c2)C(C)C1 (stereo unspecified)	u	n	n	n	n	n
Cc1ccc(-c2nn(C)c(=O)c3ccccc23)cc1S(=O)(=O)NCCN1CCOCC1	-53	n	n	n	n	n
CC(C)(C)OC(=O)NS(=O)(=O)NOCc1ccccc1	x	x	x	x	n	n
CCOC(=O)Cc1csc(NC(=O)c2ccc(S(=O)(=O)N3CCCCC3)cc2)n1	n	n	n	36.1	n	n
O=C(NCC(c1ccc(F)cc1)N1CCOCC1)c1cccc(Br)c1 (stereo unspecified)	n	n	n	40.2	n	n
O=c1[nH]c(Sc2ccc([N+](=O)[O-])cc2[N+](=O)[O-])nc2ccccc12	n	u	x	n	11µM	14µM
Cc1ccc(CSC2=NS(=O)(=O)c3ccccc32)cc1	x	x	x	x	n	u
Cc1oc2ncn(CC(C)C)c(=O)c2c1C(=O)Nc1cc(F)ccc1F	x	u	35µM	n	n	n
O=C(Cn1cc(COc2ccc(Br)cc2)nn1)c1ccc(O)cc1	n	n	n	n	n	n

Screening results (PubChem BioAssay)
